Test results: PubChem BioAssay (NCATS)
Inconclusive results are not listed. The source made the active and inactive calls. Unless noted, the call rests on the fitted dose curve.

Key:
[1] = Cell Viability - BJ (AID 421); settings: BJ fibroblast viability, qHTS;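 further: potency means the concentration at half of the fitted maximal effect; cells exposed to compound for 40 hours at 37 °C before readout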
How it was run: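 Cytotoxicity in human BJ foreskin fibroblasts is scored as loss of cellular ATP after a 40-hour exposure, measured by luciferase luminescence. Controls are DMSO and 100 uM tamoxifen.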

[2] = Cell Viability - Jurkat (AID 426;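 active means dose-dependent loss of cell ATP signal giving a full or clear fitted curve, ranked by lower potency value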; further: potency means the concentration at half of the fitted maximal effect); settings: qHTS
How it was run: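 qHTS, 1536-well; Jurkat E6-1, 5000 cells/well, complete medium; cpd 40 hr, 37 °C; CellTiter-Glo 20 min RT; luminescence. AC50 by Hill fit.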

[3] = Cell Viability - Hek293 (AID 427;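 active means compounds whose dose-response curve shows a full or clear partial loss of cell viability, called from curve shape rather than a numeric limit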;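 further: potency means the concentration at half of the fitted maximal effect; cells exposed to compound for 40 hours at 37 °C before reading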); settings: qHTS
How it was run: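 qHTS, human embryonic kidney (adenovirus-transformed) cells; 40 hr cpd, 37 °C; CellTiter-Glo ATP luminescence. Norm: DMSO = 0, 100 uM tamoxifen = 100% inhibition. Hill-fit AC50.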

[4] = Cell Viability - HepG2 (AID 433); settings: qHTS;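 further: potency means the concentration at half of the fitted maximal effect; potency for ATP loss meaning cytotoxicity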
How it was run: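 Read-out is luciferase-based quantitation of cellular ATP as a measure of viable HepG2 cells after 40 h treatment at 37 °C. Signal decrease is scaled between DMSO-only and 100 uM tamoxifen controls, with AC50 fitted by the Hill equation.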

[5] = Cell Viability - MRC5 (AID 434); settings: MRC5 lung fibroblast viability, qHTS;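 further: potency means the concentration at half of the fitted maximal effect; potency reflects cytotoxicity seen as loss of intracellular ATP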
How it was run: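 MRC5 normal human lung fibroblasts (1500/well) were treated with compounds for 40 hr at 37 °C in complete medium, and viable cells were measured as intracellular ATP by CellTiter-Glo luminescence. AC50 came from Hill fits, normalized to DMSO and 100 uM tamoxifen.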

[6] = Cell Viability - SK-N-SH (AID 435); settings: SK-N-SH neuroblastoma cell viability qHTS;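 further: potency means the concentration at half of the fitted maximal effect; compound exposure lasted 40 h at 37 °C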
How it was run: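 Luminescent ATP signal served as the viability read-out after 40 hours of compound treatment of human neuroblastoma SK-N-SH cells. Concentration-response data, scaled between DMSO and 100 uM tamoxifen, gave AC50 values by standard Hill modeling.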

[7] = biological target: Mitogen-activated protein kinase 10 (Mus musculus) (UniProt Q61831); assay: JNK3 AlphaScreen Assay (AID 530; active means well fitted curve in either direction with a large enough effect, not every such curve was filed as active;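 further: kinase came from lysate of stimulated human HepG2 cells; signal reports phosphorylation of biotinylated GST-cJun 1-79 at Ser73 with 10 µM ATP; on the % scale 0 is the no-effect control and ±100 the full control effect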); settings: JNK3 lysate, c-Jun phosphorylation; series mostly up to 57.1 µM
How it was run: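 Inhibitors reduce antibody binding to phosphorylated biotin-cJun, lowering AlphaScreen luminescence. Lysates from HepG2 cells pre-activated by IL-1beta plus TNF-alpha supplied JNK3; compounds were titrated.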

[8] = Cell Viability - N2a (AID 540; active means well fitted curve in the direction sought with a large enough effect; an effect the other way counts as inactive or inconclusive;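 further: plate controls were DMSO alone for no effect and tamoxifen control for full effect; nearly all actives have a fitted effect of over 45% in size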); settings: N2a mouse neuroblastoma cell viability; activity change, negative = cytotoxicity: at 92.2 µM (top of the series)
How it was run: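 Luminescent ATP signal (CellTiter-Glo, 20 min at room temperature) served as the viability read-out after N2a cells were treated with compounds for 40 hours at 37 °C. Concentration-response data were fitted to the Hill equation for AC50.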

[9] = Cell Viability - NIH 3T3 (AID 541; active means well fitted curve in the direction sought with a large enough effect; an effect the other way counts as inactive or inconclusive;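 further: plate controls were DMSO alone for no effect and tamoxifen positive control for full effect; nearly all actives have a fitted effect of over 25% in size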); settings: NIH 3T3 cell viability, qHTS; activity change, negative = cytotoxicity: at 92.2 µM (top of the series)
How it was run: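 Luminescent ATP signal (CellTiter-Glo) served as the viability read-out after NIH 3T3 cells were exposed to compounds over a concentration range for 40 hr at 37 °C. Hill-equation modelling of concentration-response data gave AC50.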

[10] = Cell Viability - HUV-EC-C (AID 542; active means well fitted curve in the direction sought with a large enough effect; an effect the other way counts as inactive or inconclusive; further: on the % scale 0 is the no-effect control and ±100 the full control effect; nearly all actives have a fitted effect of over 35% in size); settings: HUV-EC-C endothelial cell viability, qHTS; series mostly up to 92.2 µM
How it was run: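 qHTS cytotoxicity: HUV-EC-C, 1000 cells/well, 5 hr settle, compound 40 hr 37 °C, CellTiter-Glo, luminescence. AC50 via Hill equation.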

CC(N)CN (stereo not given)
inactive: Potency [1] > 92 µM | Potency [2] > 92 µM | Potency [3] > 92 µM | Potency [4] > 92 µM | Potency [5] > 92 µM | Potency [6] > 92 µM | outcome [7] | activity change, negative = cytotoxicity [8] 3.26% | Potency [9] | Potency [10]

Cc1ccc(C(C)(C)C)cc1
inactive: Potency [1] > 92 µM | Potency [2] > 92 µM | Potency [3] > 92 µM | Potency [4] > 92 µM | Potency [5] > 92 µM | Potency [6] > 92 µM | outcome [7] | activity change, negative = cytotoxicity [8] -7.24% | Potency [9] | Potency [10]

c1ccc2[nH]cnc2c1
inactive: Potency [1] > 92 µM | Potency [2] > 92 µM | Potency [3] > 92 µM | Potency [4] > 92 µM | Potency [5] > 92 µM | Potency [6] > 92 µM | outcome [7] | activity change, negative = cytotoxicity [8] -1.37% | Potency [9] | Potency [10]

C1CCCC1
inactive: Potency [1] > 92 µM | Potency [2] > 92 µM | Potency [3] > 92 µM | Potency [4] > 92 µM | Potency [5] > 92 µM | Potency [6] > 92 µM | outcome [7] | activity change, negative = cytotoxicity [8] 7.78% | Potency [9] | Potency [10]

O=P(O)(OCc1ccccc1)OCc1ccccc1
inactive: Potency [1] > 92 µM | Potency [2] > 92 µM | Potency [3] > 92 µM | Potency [4] > 92 µM | Potency [5] > 92 µM | Potency [6] > 92 µM | outcome [7] | activity change, negative = cytotoxicity [8] 4.67% | Potency [9] | Potency [10]

CCCCC(CC)CO (stereo not given)
inactive: Potency [1] > 92 µM | Potency [2] > 92 µM | Potency [3] > 92 µM | Potency [4] > 92 µM | Potency [5] > 92 µM | Potency [6] > 92 µM | outcome [7] | activity change, negative = cytotoxicity [8] -1.19% | Potency [9] | Potency [10]

S=C([S-])NCCNC(=S)[S-].[Zn+2]
inactive: Potency [1] > 92 µM | Potency [2] > 92 µM | Potency [3] > 92 µM | Potency [4] > 92 µM | Potency [5] > 92 µM | Potency [6] > 92 µM | outcome [7] | activity change, negative = cytotoxicity [8] -5.49% | Potency [9] | Potency [10]

Cc1cccc([N+](=O)[O-])c1C(=O)O
inactive: Potency [1] > 92 µM | Potency [2] > 92 µM | Potency [3] > 92 µM | Potency [4] > 92 µM | Potency [5] > 92 µM | Potency [6] > 92 µM | outcome [7] | activity change, negative = cytotoxicity [8] 11.2% | Potency [9] | Potency [10]

COc1ccc(N=[N+]([O-])c2ccc(OC)cc2)cc1
inactive: Potency [1] > 92 µM | Potency [2] > 92 µM | Potency [3] > 92 µM | Potency [4] > 92 µM | Potency [5] > 92 µM | Potency [6] > 92 µM | outcome [7] | activity change, negative = cytotoxicity [8] -19% | Potency [9] | Potency [10]

Nc1c(Cl)cc(Cl)cc1Cl
inactive: Potency [1] > 92 µM | Potency [2] > 92 µM | Potency [3] > 92 µM | Potency [4] > 92 µM | Potency [5] > 92 µM | Potency [6] > 92 µM | outcome [7] | activity change, negative = cytotoxicity [8] -11.7% | Potency [9] | Potency [10]

CCCCC(CC)COCC1CO1 (stereo not given)
inactive: Potency [1] > 92 µM | Potency [2] > 92 µM | Potency [3] > 92 µM | Potency [4] > 92 µM | Potency [5] > 92 µM | Potency [6] > 92 µM | outcome [7] | activity change, negative = cytotoxicity [8] -13.9% | Potency [9] | Potency [10]

Nc1ccccc1[N+](=O)[O-]
inactive: Potency [1] > 92 µM | Potency [2] > 92 µM | Potency [3] > 92 µM | Potency [4] > 92 µM | Potency [5] > 92 µM | Potency [6] > 92 µM | outcome [7] | activity change, negative = cytotoxicity [8] -9.35% | Potency [9] | Potency [10]

O=C1C=CCCC1
inactive: Potency [1] > 92 µM | Potency [2] > 92 µM | Potency [3] > 92 µM | Potency [4] > 92 µM | Potency [5] > 92 µM | Potency [6] > 92 µM | outcome [7] | activity change, negative = cytotoxicity [8] 3.2% | Potency [9] | Potency [10]

C=CCCCCCC
inactive: Potency [1] > 92 µM | Potency [2] > 92 µM | Potency [3] > 92 µM | Potency [4] > 92 µM | Potency [5] > 92 µM | Potency [6] > 92 µM | outcome [7] | activity change, negative = cytotoxicity [8] 6.33% | Potency [9] | Potency [10]

C=CCOC(=O)CCCCCCCC
inactive: Potency [1] > 92 µM | Potency [2] > 92 µM | Potency [3] > 92 µM | Potency [4] > 92 µM | Potency [5] > 92 µM | Potency [6] > 92 µM | outcome [7] | activity change, negative = cytotoxicity [8] 9.38% | Potency [9] | Potency [10]

NC(=O)CCCCC(N)=O
inactive: Potency [1] > 92 µM | Potency [2] > 92 µM | Potency [3] > 92 µM | Potency [4] > 92 µM | Potency [5] > 92 µM | Potency [6] > 92 µM | outcome [7] | activity change, negative = cytotoxicity [8] -5.03% | Potency [9] | Potency [10]

FC(F)(F)c1ccccc1Cl
inactive: Potency [1] > 92 µM | Potency [2] > 92 µM | Potency [3] > 92 µM | Potency [4] > 92 µM | Potency [5] > 92 µM | Potency [6] > 92 µM | outcome [7] | activity change, negative = cytotoxicity [8] -3.42% | Potency [9] | Potency [10]
